Active and inactive are the calls of the source. How the source made its calls: active means hit-call score of the fitted dose curve at least 0.9, where 1 is the maximum; inactive means score below 0.9.
Assay: APR_HepG2_CellLoss_1hr: Apredica 1-hour HepG2 Assay for Cell Loss (AID 2282668);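 further: curves fitted both ways against DMSO so gain or loss of cells counts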
Conditions: high-content imaging
Protocol: APR_HepG2_1hr is a cell-based, multiplexed-readout assay that uses HepG2, a human liver cell line, with measurements taken at 1 hour after chemical dosing in a 384-well plate.APR_HepG2_CellLoss_1hr is one of 10 assay component(s) measured or calculated from the APR_HepG2_1hr assay. It is designed to make measurements of cell number, a form of viability reporter, as detected with fluorescence intensity signals by HCS Fluorescent Imaging technology.Data from the assay component APR_HepG2_CellLoss_1hr was analyzed into 1 assay endpoint. This assay endpoint, APR_HepG2_CellLoss_1hr, was analyzed with bidirectional fitting relative to DMSO as the negative control and baseline of activity. Using a type of viability reporter, measures of all nuclear dna for gain or loss-of-signal activity can be used to understand the viability at the cellular-level. Furthermore, this assay endpoint can be referred to as a secondary readout, because this assay has produced multiple assay endpoints where this one serves a viability function. To generalize the intended target to other relatable targets, this assay endpoint is annotated to the cell cycle intended target family, where the subfamily is proliferation.
Cells were treated with dimethyl sulfoxide (DMSO) as a solvent control at a final concentration of 0.5% v/v or with compounds in DMSO with a resulting final DMSO concentration of 0.5% v/v. Compound treatment was done at concentrations of 0.39, 0.78, 1.56, 3.12, 6.24, 12.5, 25, 50, 100, and 200 uM in duplicate on each plate. Cells were treated with compounds for 1, 24, or 72 hr. Carbonyl […] m-chloro-phenylhydrazone (CCCP) and taxol were used as positive controls for mitochondrial function and cytoskeletal stability, respectively; DMSO served as the negative control for this experiment. Cells were fixed by the direct addition of 50 uL formaldehyde in Hank's Balanced Salt Solution (HBSS) to a final concentration of 3.7%. After incubation in the fixation medium for 30 min at room temperature (293-298 K), cells were rinsed twice with HBSS and treated with cell permeabilization buffer (16 uL of 0.5% Triton X-100) for 10 min at room temperature (293-298 K) before labeling. For mitochondrial membrane potential and mitochondrial measurements, pre-fixed cells were incubated with 50 uL of MitoTracker Red CMXRos (Invitrogen) at a concentration of 250 nM for 30 min before fixation. In the remaining cases, post-fixed cells were labeled by incubation with a multiplexed mixture of primary antibodies in HBSS for 60 min at room temperature (293-298 K) to detect immunoreactivity of c-Jun (1:500), phospho-histone H3 (1:100), phospho-histone H2A.x (1:200), p53 (1:400), alpha-tubulin (1:200) and Hoechst 33342 (2 ug/mL). Cells were labeled for multiplexed imaging on two separate plates: a) Hoechst 33342, MitoTracker Red, phospho-histone H3, and alpha-tubulin, and b) Hoechst 33342, phospho-histone H2A.x, and c-Jun. A final rinse with HBSS (50 uL) was performed before analysis. The primary and secondary antibodies for the proteins were phospho-histone H3 (rabbit anti-phospho-histone H3 and FITC-donkey anti-rabbit IgG), phospho-histone H2A.x (mouse anti-phospho-histone H2A.x and FITC-donkey anti-mouse IgG), c-Jun (rabbit anti-phospho-c-Jun and Cy3-donkey anti-rabbit IgG), p53 (sheep anti-p53 and Cy5-donkey anti-sheep IgG), alpha-tubulin (mouse anti-alpha-tubulin and Cy5-donkey anti-mouse IgG). These antibodies are available as the CellCiphr HepG2 assay kit (Millipore).Digital images of each well were captured using a Cellomics ArrayScan VTI (Thermo Scientific Cellomics) (0.8 NA objective, 0.63x optical coupler, and XF-93 filter set) at 20x magnification. The images were acquired using the autofocus feature of the ArrayScan instrument, which entails the following steps. First, the camera focuses on channel 1 (Hoechst 33342), where nuclei are identified. Second, a Z offset of 1 um is used for capturing mitochondria (MitoTracker Red). […]

Structure (SMILES)	outcome	AC50
COP(=S)(OC)Oc1ccc([N+](=O)[O-])cc1	inactive	–
O=S(=O)(O)C(F)(F)C(F)(F)C(F)(F)C(F)(F)C(F)(F)C(F)(F)C(F)(F)C(F)(F)F	inactive	–
CCOC1Oc2ccc(OS(C)(=O)=O)cc2C1(C)C (stereo not given)	inactive	–
O=S1OCC2C(CO1)C1(Cl)C(Cl)=C(Cl)C2(Cl)C1(Cl)Cl (stereo not given)	inactive	–
N#CN	inactive	–
CCCN(CCOc1c(Cl)cc(Cl)cc1Cl)C(=O)n1ccnc1	inactive	–
CCOCN(C(=O)CCl)c1c(C)cccc1CC	inactive	–
C#CCN1C(=O)COc2cc(F)c(N3C(=O)C4=C(CCCC4)C3=O)cc21	inactive	–
ClC1C(Cl)C(Cl)C(Cl)C(Cl)C1Cl (stereo not given)	inactive	–
O=C1c2ccccc2C(=O)N1SC(Cl)(Cl)Cl	inactive	–
COC(=O)c1ccccc1CS(=O)(=O)NC(=O)Nc1nc(OC)cc(OC)n1	inactive	–
CCN(CC)C(=O)SCc1ccc(Cl)cc1	inactive	–
O=[N+]([O-])/N=C1\NCCN1Cc1ccc(Cl)nc1	inactive	–
CC1(C)C(C=C(Cl)Cl)C1C(=O)OC(C#N)c1ccc(F)c(Oc2ccccc2)c1 (stereo not given)	inactive	–
CCCN(CCC)c1c([N+](=O)[O-])cc(C(F)(F)F)cc1[N+](=O)[O-]	inactive	–
O=C(O)COc1ccc(Cl)cc1Cl	inactive	–
COc1nn(CSP(=S)(OC)OC)c(=O)s1	inactive	–
Clc1ccccc1-c1nnc(-c2ccccc2Cl)nn1	inactive	–
Oc1cc(Cl)ccc1Oc1ccc(Cl)cc1Cl	–	114 µM (active)
CCC(C)(NC(=O)c1cc(Cl)c(C)c(Cl)c1)C(=O)CCl (stereo not given)	inactive	–

Structure (SMILES)	outcome	AC50
Cc1cc(C)nc(NC(=O)NS(=O)(=O)c2ccccc2C(=O)OC2COC2)n1	inactive	–
COC(=O)c1ccccc1S(=O)(=O)NC(=O)Nc1nc(C)nc(OC)n1	inactive	–
CC(C)N(C(=O)COc1nnc(C(F)(F)F)s1)c1ccc(F)cc1	inactive	–
Oc1ccc(Cl)cc1Cc1ccccc1	–	118 µM (active)
CCS(=O)(=O)c1cccnc1S(=O)(=O)NC(=O)Nc1nc(OC)cc(OC)n1	inactive	–
O=C(O)CCCOc1ccc(Cl)cc1Cl	inactive	–
C[C@H]1[C@H](c2ccc(Cl)cc2)SC(=O)N1C(=O)NC1CCCCC1	inactive	–
CCC(C)Nc1c([N+](=O)[O-])cc(C(C)(C)C)cc1[N+](=O)[O-] (stereo not given)	inactive	–
CC(C)(C)C(O)C(Oc1ccc(Cl)cc1)n1cncn1 (stereo not given)	inactive	–
CCC(C)(C)C(=O)OC1=C(c2ccc(Cl)cc2Cl)C(=O)OC12CCCCC2	inactive	–
CN1CSC(=S)N(C)C1	inactive	–
CC1(c2ccc(Oc3ccccc3)cc2)OC(=O)N(Nc2ccccc2)C1=O (stereo not given)	inactive	–
CCc1ccc(C(=O)NN(C(=O)c2cc(C)cc(C)c2)C(C)(C)C)cc1	inactive	–
Cc1[nH]c(=O)n(C(C)(C)C)c(=O)c1Cl	inactive	–
CC[C@H](C)[C@H]1O[C@]2(C=C[C@@H]1C)C[C@@H]1C[C@@H](C/C=C(\C)[C@@H](O[C@H]3C[C@H](OC)[C@@H](O[C@H]4C[C@H](OC)[C@@H](O)[C@H](C)O4)[C@H](C)O3)[C@@H](C)/C=C/C=C3\CO[C@@H]4[C@H](O)C(C)=C[C@@H](C(=O)O1)[C@]34O)O2 (tested in a mixture with another compound)	inactive	–
O=[N+]([O-])c1c(Cl)c(Cl)c(Cl)c(Cl)c1Cl	inactive	–
O=C(Nc1ccccc1)Nc1cnns1	inactive	–
CNC(=O)Oc1ccccc1OC(C)C	inactive	–
CC(C)(C)C(O)/C(=C\c1ccc(Cl)cc1Cl)n1cncn1 (stereo not given)	inactive	–
CCOc1nc(NC)nc(NC(=O)NS(=O)(=O)c2ccccc2C(=O)OC)n1	inactive	–

— PubChem BioAssay (EPA / NIEHS)
